rTrxR1 inhibitor: rat TrxR1 inhibition; 1% of 390,000 active; recombinant rTrxR1, NADPH fluorescence consumption, selenite substrate; O89049; Potency, µM (titrated, usually from 114 µM), actives largely listed as inhibitors; further: nearly all actives have a fitted effect of over 65% in size
Target sequence (O89049 whole entry, looked up): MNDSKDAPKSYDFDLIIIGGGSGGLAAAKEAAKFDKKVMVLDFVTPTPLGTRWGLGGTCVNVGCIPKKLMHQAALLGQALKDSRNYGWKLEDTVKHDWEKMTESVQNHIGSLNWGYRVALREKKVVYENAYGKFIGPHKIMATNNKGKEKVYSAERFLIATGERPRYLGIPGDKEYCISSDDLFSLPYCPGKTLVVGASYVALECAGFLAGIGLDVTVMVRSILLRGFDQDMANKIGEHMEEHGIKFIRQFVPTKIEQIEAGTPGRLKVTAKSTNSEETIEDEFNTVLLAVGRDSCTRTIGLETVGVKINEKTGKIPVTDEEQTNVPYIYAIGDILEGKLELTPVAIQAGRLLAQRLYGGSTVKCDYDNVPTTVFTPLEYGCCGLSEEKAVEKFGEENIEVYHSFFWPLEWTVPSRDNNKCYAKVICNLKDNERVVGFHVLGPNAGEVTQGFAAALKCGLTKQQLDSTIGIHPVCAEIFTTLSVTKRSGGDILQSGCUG
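Rat TrxR1 (90 nM in the dispensed reagent) was pre-reduced with 400 uM NADPH for 5 min at room temperature, then incubated with compound for 15 min. After 400 uM selenite was added, NADPH fluorescence (Ex 340/Em 450 nm) was followed for 8 min.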
TrxR1 substrate: rat thioredoxin reductase 1 substrate activity. O89049. purified TrxR1 substrate turnover, NADPH consumption readout. Potency, µM (top dose mostly 114 µM). 0.01% of 390,000 active. AID 588456; further: nearly all actives have a fitted effect of over 50% in size
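Rat TrxR1, dispensed at 90 nM, was prereduced with 400 uM NADPH (final) for 5 min at ~22 deg C, then incubated with compound 15 min before 400 uM selenite. A first-read NADPH fluorescence drop versus no-compound background flagged substrates.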
RORg inh: blocks mouse ROR gamma transcriptional activity. Potency, µM (titrated, usually from 53.6 µM), most hits filed as inhibitors. P51450. 5.4% of 310,000 active. Drosophila S2 Gal4-RORgamma UAS-luciferase reporter, 20 h; further: nearly all actives have a fitted effect of over 60% in size
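Stably transfected Drosophila Schneider cells are the test system, with ROR gamma fused to Gal4 and luciferase under UAS control; luminescence is read after 20 hr of 700 uM copper sulfate induction at ambient temperature.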
VP16 counter: inhibits Gal4-VP16 luciferase reporter, ROR gamma counter-screen; Drosophila S2 Gal4-VP16 UAS-luciferase, luminescence, 20 h; Potency, µM (highest dose often 53.6 µM), most hits filed as inhibitors; 3.5% of 310,000 active;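 further: Gal4-VP16 expression switched on by copper sulfate through the metallothionein promoter; nearly all actives have a fitted effect of over 50% in size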
FBPA coupling cs: inhibits coupling enzyme system, counter-screen for aldolase hits; coupling enzyme system counterscreen, AmpLite Red fluorescence; activity change, negative = inhibition, % at 58.2 µM, hits read low; 0.67% of 290,000 active; AID 2472; in the data active means activity change below about -30%
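Counterscreen of the coupled detection system alone, without aldolase: glyceraldehyde-3-phosphate coupling enzymes plus AmpLite Red readout. Compounds at 57.5 uM final, 10 min RT preincubation, 20 min RT reaction, fluorescence 525/598 nm.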
GALK inhibitor: galactokinase (human) inhibition; P51570; Purified GALK, Kinase-Glo residual ATP luminescence; Potency, µM (highest dose often 57.5 µM), hits mostly inhibitors; 0.007% of 270,000 active
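ATP-depletion format; final 35 uM ATP, 100 uM D-galactose, 5 nM enzyme; pH 8.0 HEPES/Mg2+ buffer; 60 min RT; luminescence read 10 min after detection reagent.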
Hits are given with their value; . = inactive; ? = inconclusive; / = no result shown; [ ] = dose if it differs, or a comment. Hits are enriched below; roughly 5.9% of the tested compounds scored in any of these assays. Unless noted, the call rests on the fitted dose curve; in most records, active means well fitted curve in the direction sought with a large enough effect; inconclusive means small, poorly fitted or top-dose-only effect, or another doubt; inactive means no such curve, though single readings can be large; an effect the other way counts as inactive or inconclusive.

SMILES	rTrxR1 inhibitor	TrxR1 substrate	RORg inh	VP16 counter	FBPA coupling cs	GALK inhibitor
CCC1CN(C(=O)N2CCC(C(=O)NCCc3ccc(Cl)cc3)CC2)c2ccccc2O1 (configuration not stated)	.	.	/	/	/	/
Cc1cccc(-n2nnc(-c3nc(-c4ccccc4)no3)c2N)c1C	.	.	/	/	/	/
COCCCNC(=O)c1ccc2c(=O)n(Cc3ccccc3OC)c(=S)[nH]c2c1	.	.	.	.	.	/
COC(=O)c1cccc(NC(=S)NCCC2=CCCCC2)c1	.	.	3.2µM	?	.	.
O=C(N/N=C/C=C\c1ccc([N+](=O)[O-])cc1)c1cccnc1	.	.	5.6µM	?	.	/
CSc1ccccc1OCc1cc(C(=O)N2CCN(C)C(c3ccccc3)C2)no1 (configuration not stated)	.	.	/	/	/	/
C/C(=N\N=C(c1ccccc1)c1ccccc1)c1ccco1	.	.	.	.	.	.
CC(C)(C)n1ncc2c(=O)n(CC(=O)Nc3ccccc3)cnc21	.	.	?	.	.	.
Cc1cccc(NC(=S)NCCc2ccccn2)c1	.	.	?	?	.	.
Cc1ccc(S(=O)(=O)Nc2cccc3ccccc23)cc1	.	.[0.457 µM]	/	/	/	/
O=C(C1=C[C@H](c2csc3ccccc23)C[C@H](OCCCCO)O1)N1CCOCC1	.	.	.	.	.	.
O=c1c2ccccc2sc2nc(C3CCCCC3)n(Cc3ccco3)c(=O)c12	.	.	.	.	.	.
c1ccc2nc(-c3nc4ccccc4o3)ccc2c1	.	.	.	10µM	.	.
CCN(CC)c1nc(Nc2ccc(Cl)cc2)nc(OCC#N)n1	.	.	.	.	.	.
COc1ccc(OC)c(N/C(C)=C/C(=O)c2ccccc2)c1	.	.	.	.	.	.
Cc1ccc(S(=O)(=O)N2CCN(c3nc(C)nc4sc(C)c(C)c34)CC2)cc1	/	/	.	.[0.365 µM]	.	.
O=C1c2ccccc2-c2onc3ccc(NCCCn4ccnc4)c1c23	.	.	13µM	.	.	.
CC1(C)Cc2[nH]c(=S)c(C#N)cc2CO1	?	.	20µM	?	.	.
Cc1nc(SCC(=O)N(C)C2(C#N)CCCCC2)c2ccccc2n1	.	.	/	/	/	/
O=C(O)c1cc(N2C(=O)C=CC2=O)cc(N2C(=O)C=CC2=O)c1	0.22µM	.	/	/	/	/
COc1ccccc1CNc1ccnc(-c2ccc(N(C)C)cc2)n1	/	/	?	14µM	.	/
O=C(Nc1ccccc1N1CCCC1)c1ccc([N+](=O)[O-])o1	?	.	2µM	?	/	.
S=c1[nH]c2ccccc2n2cccc12	.	.	0.891µM	5.62µM	.	.
Cc1ccc(NC(=O)CN2C(=O)NC(C)(C3CC3)C2=O)cc1S(=O)(=O)N1CCCCC1 (configuration not stated)	.	.	/	/	/	/
CN(C(=O)COC(=O)CCCN1C(=O)c2cccc3cccc(c23)C1=O)C1CCS(=O)(=O)C1 (configuration not stated)	.	.	/	/	/	/
SMILES	rTrxR1 inhibitor	TrxR1 substrate	RORg inh	VP16 counter	FBPA coupling cs	GALK inhibitor
CCc1cc(=O)oc2cc3occ(C)c3cc12	.	.	.	.	.	.
COc1ccc(C(=O)/C=C/C(=O)N(CC(=O)NC2CCCCC2)Cc2cccs2)c(O)c1	1µM	.	7.9µM	5µM	.	.
CC(C)(C)N(Cc1ccc2c(c1)OCO2)C(=O)/C=C\S(=O)c1ccccc1 (configuration not stated)	79µM	.	/	/	/	/
Cc1nc2ccc(NS(=O)(=O)c3ccc4c(c3)OCCO4)cc2s1	.	.	?	8.9µM	.	.
COc1ccccc1COC(=O)Nc1c(C)nn(C)c1Cl	.	.	.	.	.	.
CCOC(=O)c1c(-c2ccc(C)o2)csc1NC(=O)CSc1nnc(C)s1	8.9µM	.	?	?	.	.
COc1ccc(C(=O)N/C(=C\c2ccco2)C(=O)OCc2ccco2)cc1	.	.	.	.	.	/
CNC(=S)Nc1cccc(C(C)=O)c1	.	.	.	.	.	.
O=c1c2c(-c3cccs3)csc2ncn1-c1ccc(Br)cc1	.	.	.	.	.	/
COc1ccccc1Cn1c(=S)[nH]c2cc(C(=O)NC(C)C)ccc2c1=O	.	.	.	.	.	/
CC(C)(C)OC(=O)[C@H](Cc1ccccc1)NC(=O)c1nc[nH]c1C(=O)N[C@@H](Cc1ccccc1)C(=O)OC(C)(C)C	.	.	7.9µM	?	.	.
COc1ccc(N2C(=O)CC(N3CCCCC3)C2=O)cc1 (configuration not stated)	?	.[0.0914 µM]	.	?	.	.
S=C(NCC1CCCO1)Nc1cc(Cl)c(Cl)cc1Cl (configuration not stated)	.	.	3.16µM	17.8µM	.	.
Cn1c(-c2c(N)n(CCc3ccccc3)c3nc4ccccc4nc23)nc2ccccc21	.	.	?	12.6µM	.	.
Cc1cc(/C=N/NC(=O)c2cccc([N+](=O)[O-])c2)c(C)n1-c1ccccc1	.	.	3.5µM	4.5µM	.	.
Cc1cccc(NC(=O)CN(CC2CCCO2)C(=O)c2oc3ccc(F)cc3c2C)c1C (configuration not stated)	.	.	/	/	/	/
O=C(NCCc1ccccc1)c1ccc([N+](=O)[O-])cc1	.	.	7.9µM	?	/	.
NNC(=O)CN1C(c2ccccc2Br)=Nc2ccc(Br)cc2C1c1ccccc1 (configuration not stated)	.	.	.	?	-38	.
c1ccc(CSc2ccc(-c3ccccn3)nn2)cc1	.	.	7.9µM	.	.	.
CN(C)c1ccc(/C=N/N=C2/NC(=O)/C(=C/c3ccc([N+](=O)[O-])cc3)S2)cc1	.	.	2.8µM	?	.	.
O=C(c1cc(-c2cccc3ccccc23)nc2ccccc12)N1CCN(CCO)CC1	.	.	/	/	/	/
Cc1ccc(-n2c(COc3cccc(C)c3)n[nH]c2=S)cc1	.	.	?	?	.	.
COc1cccc(NC(=O)n2ncc3c(C)cccc32)c1	.	.	1.58µM	2.82µM	.	.
CCSc1nc2cc(S(=O)(=O)N3CCOCC3)ccc2o1	.	.	/	/	/	/
COc1ccc(NC(=O)Cn2nnc3sc4c(c3c2=O)CCC(C)C4)c(OC)c1 (configuration not stated)	.	.	/	/	/	/
